Source: PubChem BioAssay (NCI)
Compounds without any hit were thinned out: in the full panel of roughly 79,000, 15% have a hit. Rule as the data show it: active = growth inhibition above about 70%; inactive = the rest.

Tests used:
[1] = NCI Yeast Anticancer Drug Screen. Data for the rad50 strain (AID 155);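 also: 0% = growth of vehicle-only cultures of the same strain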; conditions: S. cerevisiae rad50 strain growth inhibition; at 50.0 µM; active compounds read high
Procedure, shortened: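 Vehicle-treated cultures provide the reference for the growth inhibition reported for compound-exposed, repair-deficient yeast.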

[2] = NCI Yeast Anticancer Drug Screen. Data for the mec2-1 strain (AID 157); conditions: S. cerevisiae mec2-1 strain, at 50.0 µM, active compounds read high
Procedure, shortened: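 Yeast mec2-1 mutant treated with compound. Readout: growth inhibition vs vehicle controls.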

[3] = NCI Yeast Anticancer Drug Screen. Data for the sgs1 mgt1 strain (AID 161);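 also: 0% = growth of cultures given vehicle only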; conditions: S. cerevisiae sgs1 mgt1 strain, at 50.0 µM, active compounds read high
Procedure, shortened: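 Read-out: growth inhibition vs vehicle controls. Cells: mutant yeast strain deficient in DNA damage repair.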

[4] = NCI Yeast Anticancer Drug Screen. Data for the cln2 rad14 strain (AID 165);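 also: 0% = growth equal to vehicle treated cultures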; conditions: S. cerevisiae cln2 rad14 strain, at 50.0 µM, active compounds read high
Procedure, shortened: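 cln2 rad14 yeast strain; compound exposure; growth inhibition read vs vehicle controls.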

[5] = NCI Yeast Anticancer Drug Screen. Data for the bub3 strain (AID 167); conditions: S. cerevisiae bub3 mutant strain, at 50.0 µM, active compounds read high
Procedure, shortened: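 Mutant yeast screening strain plus compound; vehicle-treated cultures serve as the 0% inhibition reference.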

[6] = NCI Yeast Anticancer Drug Screen. Data for the mlh1 rad18 strain (AID 175); conditions: S. cerevisiae mlh1 rad18 strain growth inhibition; at 50.0 µM; active compounds read high
Procedure, shortened: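 Yeast w/ defined DNA-repair lesions; compound exposure; growth vs vehicle controls → % inhibition.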

Measured: growth inhibition

Cc1cc(OCC(=O)O)c(Cl)cc1Cl
inactive: [1] -13.4% | [2] -9.7% | [3] -50.5% | [4] -22.9% | [5] -17.9% | [6] -11.7%

CC1(C)CC2CC(CC(C)(C)C2=O)C1=O
inactive: [1] -8.65% | [2] -11% | [3] -0.7% | [4] 5.05% | [5] 7.9% | [6] -1.75%

O=S(=O)(Nc1cc(C(F)(F)F)ccc1Cl)c1ccc(F)cc1
inactive: [1] -24.3% | [2] -22.4% | [3] -34.4% | [4] 7.5% | [5] -32.6% | [6] -8%

CC(=O)c1cccc2c(C(C)=O)cccc12
inactive: [1] 5.45% | [2] -5.2% | [3] 14.8% | [4] -20.1% | [5] 3.4% | [6] -15.1%

CCOCCOC(=O)/C=C/c1ccccc1
inactive: [1] 17.6% | [2] -9.6% | [3] -4.35% | [4] -46.8% | [5] 8.15% | [6] -3.15%

Cc1csc2[nH]c(=O)[nH]c(=O)c12
inactive: [1] 5.5% | [2] 6.05% | [3] -1.4% | [4] -28.1% | [5] -15.2% | [6] 4.5%

Cc1ccc(S(=O)(=O)N2CCC[C@@H]2C(=O)O[C@@H]2CCC3CC=CC32)cc1 (stereo partly specified)
inactive: [1] 3.65% | [2] -17.3% | [3] 10.2% | [4] -1.8% | [5] -12.3% | [6] -0.1%

CSCCC(NC(=O)NS(=O)(=O)c1ccc(C)cc1)C(=O)O (stereo unspecified)
inactive: [1] -4.3% | [2] -16.1% | [3] -2.3% | [4] 20.2% | [5] 6.45% | [6] 9.55%

COC(=Nc1cccc2ccccc12)Nc1cccc2ccccc12
inactive: [1] 1.95% | [2] -3.5% | [3] -4.35% | [4] 7.95% | [5] -2.3% | [6] -2%

CN(C)CC1CCc2ccccc2C1=O (stereo unspecified)
inactive: [1] -16.1% | [2] -37.2% | [3] -46.8% | [4] -2.05% | [5] -52.1% | [6] -48.1%

CCCCCN(CCCCC)CC(O)c1ccc2cc3c(nc2c1)CCCC3 (stereo unspecified)
inactive: [1] 6.2% | [2] 10.2% | [3] 26.9% | [4] 5.25% | [5] -7.2% | [6] 1.5%

CC1=C(CCC(=O)O)c2cc3nc(cc4[nH]c(cc5[nH]c(cc1n2)c(C)c5C(C)O)c(C)c4C(C)O)C(C)=C3CCC(=O)O (stereo unspecified)
inactive: [1] 12.4% | [2] 5.2% | [3] 7.7% | [4] 29.8% | [5] 21.6% | [6] 1.65%

c1ccc(SC2CCSc3ccccc3C2Sc2ccccc2)cc1 (stereo unspecified)
inactive: [1] 3.2% | [2] -14.7% | [3] 3.2% | [4] 3.65% | [5] 0.5% | [6] 11.2%

OCC1(CO)CCC=CO1
inactive: [1] 3.8% | [2] -7.8% | [3] 2.5% | [4] 10.7% | [5] 1.05% | [6] 5%

Cc1nc2nncn2c(=O)[nH]1
inactive: [1] 9.35% | [2] -0.4% | [3] 31.8% | [4] 15.4% | [5] 6.1% | [6] 17.9%

O=Cc1cc2c(cc1-c1c(C=O)ccc3c1OCO3)OCO2
inactive: [1] 58.2% | [2] 27.2% | [3] 46.9% | [4] 18.6% | [5] 30.9% | [6] 26.6%

N#CCCCCN1CCOCC1
inactive: [1] 10.3% | [2] -7.5% | [3] -21.7% | [4] 22.1% | [5] -8.9% | [6] 20.7%

NC1=NC(c2ccccc2O)CC(=O)N1 (stereo unspecified)
inactive: [1] -6.4% | [2] -8.25% | [3] -12.9% | [4] -32.6% | [5] -3.9% | [6] -6.35%

O=S=Nc1ccc([N+](=O)[O-])cc1Cl
inactive: [1] 5.7% | [2] -1.15% | [3] -2.9% | [4] -33.6% | [5] 10.7% | [6] 16.6%

CC(=O)Oc1ccc(Nn2c3ccccc3c3ccccc32)c(C)c1
inactive: [1] 56.6% | [2] 47.9% | [3] 36.1% | [4] 54.6% | [5] 41.4% | [6] 43%

Cc1ncc([N+](=O)[O-])n1CCNC(=O)CCCn1cnc([N+](=O)[O-])n1
inactive: [1] -17.8% | [2] -34% | [3] -15.8% | [4] -17.4% | [5] -27.9% | [6] -38.9%

Cc1ccc(O)c(C(=O)c2ccccc2C(=O)O)c1
inactive: [1] 15% | [2] -11.9% | [3] -6.95% | [4] 44.4% | [5] 4.9% | [6] 22.4%

Cn1c(=O)c2c(no[n+]2[O-])c2ccccc21
inactive: [1] 18.1% | [2] 15.7% | [3] 8.05% | [4] 14.1% | [5] 21.1% | [6] 22.4%

CSc1ccccc1C(C)(C)O
inactive: [1] 24.6% | [2] -2.55% | [3] 3.35% | [4] -29.8% | [5] -1.4% | [6] 26.4%

CCOc1ccc(-n2c(=O)c(N=Nc3ccccc3Cl)c(O)n(-c3ccc(Br)cc3)c2=S)cc1
inactive: [1] 38.5% | [2] 17.9% | [3] 52.1% | [4] 12.7% | [5] -11.7% | [6] 5.8%

Cc1cc(Cc2ccc(NC(=O)N3CC3)c(C)c2)ccc1NC(=O)N1CC1
inactive: [1] -2.95% | [2] -8.25% | [3] -6.8% | [4] 0.25% | [5] 10.8% | [6] -18.9%

CCC(O)(CC)Cc1ccc(Cl)cc1
inactive: [1] -1% | [2] -9.55% | [3] -0.4% | [4] -12.2% | [5] -12.4% | [6] -6.65%

Nc1nc2nc[n-]c2c(=O)[nH]1.[NH2-].[NH2-].[NH2-].[NH2-].[NH2-].[Ru+6]
inactive: [1] 20.6% | [2] 4.55% | [3] 4.9% | [4] 2.5% | [5] -5.8% | [6] -4.9%

c1ccc(CN[C@]23C4C5CC6C7C5C2C7[C@@](NCc2ccccc2)(C64)N3Cc2ccccc2)cc1 (stereo partly specified)
inactive: [1] 2.7% | [2] -1.05% | [3] -11.8% | [4] -37.4% | [5] -0.85% | [6] 5.25%

COc1cccc(-c2cc(=O)c3cc(Cl)cnc3[nH]2)c1
inactive: [1] 5.35% | [2] 2.7% | [3] 4.2% | [4] 31.1% | [5] 11.8% | [6] 5.1%

Cc1ccc(S(=O)(=O)N/N=C(\c2nc3ccc([N+](=O)[O-])cc3[nH]c2=O)C(O)c2ccccc2Cl)cc1 (stereo unspecified)
inactive: [1] -1.2% | [2] -9.35% | [3] 11.6% | [4] 5.85% | [5] 10.3% | [6] 23.8%

O=C1Nc2cc(Cl)ccc2N=CC1NC(=O)C(c1ccccc1)c1ccccc1Cl (stereo unspecified)
inactive: [1] -33.1% | [2] -11.6% | [3] -6.15% | [4] -15.9% | [5] -6.8% | [6] -17.8%

CCc1ccccc1NC(=O)Sc1cccc(C)c1
inactive: [1] -3% | [2] 27% | [3] 25.6% | [4] -12.9% | [5] 23% | [6] -28.9%

CS(=O)(=O)CC1=NC(=N)N=C1CS(C)(=O)=O
inactive: [1] 6.05% | [2] -14.9% | [3] -8.95% | [4] -4.85% | [5] -29.8% | [6] 2.1%

C=CCNC(=S)NNC(=O)c1c(C)nc2sccn12
inactive: [1] -4.75% | [2] -10.8% | [3] -12.1% | [4] 0.25% | [5] -14.2% | [6] -5.9%

CC1(C)C[C@H](OC2CCCCO2)[C@H]2O[C@@]2(C)C1 (stereo partly specified)
inactive: [1] 10.8% | [2] 4.3% | [3] -29.8% | [4] 1.1% | [5] 18.4% | [6] 3.95%
